Bioassay records from PubChem.
This is one part of a sample in which hits are shown more often than they occur.
HT1080 IDH1KD tx – toxicity to HT-1080 IDH1 knockdown cells (counter line); HT-1080 IDH1 knockdown viability, ATP luminescence, 48 h; Potency, µM (titrated, usually from 46.1 µM), for inactives: top-dose activity, negative = toxicity, most hits filed as cytotoxic; 360,000 compounds, 2% hits; AID 686971;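 further: potency means the concentration at half of the fitted maximal effect; 0% = DMSO wells and -100% = cell-free medium wells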
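Knockdown cells (IDH1KD HT-1080) received compounds 2 h after plating at 750 cells/well and were kept 48 h at 37 °C in 5% FBS RPMI. A CellTiter-Glo luminescence read gave % activity for curve fitting.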
DT40 TDP1 no CPT – qHTS for Inhibitors of human tyrosyl-DNA phosphodiesterase 1 (TDP1): qHTS in cells in absence of CPT. Potency, µM (highest dose often 46.2 µM), without a hit: top-dose activity change, negative = growth inhibition, actives largely listed as inhibitors. 420,000 compounds, 15% hits. DT40 Tdp1-/- hTDP1 cells, no CPT, ATP luminescence, 48 h; further: potency means the concentration at half of the fitted maximal effect; nearly all actives have a fitted effect of over 55% in size
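DT40 Tdp1-/-;hTDP1 cells, no CPT (DMSO vehicle only), 400 cells/well; compounds pin-transferred; ≥48 hr, 37 °C; CellTiter-Glo 30 min RT dark, luminescence read.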
HT1080-NT tox – kills 2HG-producing HT-1080-NT fibrosarcoma cells. HT-1080-NT fibrosarcoma viability, CellTiter-Glo ATP luminescence, 48 h. Potency, µM (series often up to 46.1 µM), for the others: at the highest dose activity, negative = less viability, most hits filed as cytotoxic. 360,000 compounds, 1.6% hits. AID 686970;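 further: NT is the 2HG producing partner of a matched IDH1 knockdown line; potency means the concentration at half of the fitted maximal effect; 0% = DMSO-treated cells and -100% = media-only wells without cells; nearly all actives have a fitted effect of over 55% in size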
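750 cells/well, RPMI + 5% FBS; 2 h settle, compound pin-transfer, 48 h at 37 degrees C. CellTiter-Glo 10 min RT, luminescence. Normalized to DMSO and media-only wells.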
IL1B secr inh – blocks inflammasome-driven IL-1 beta release; activity change, % at 57.5 µM; 360,000 compounds, 4.7% hits; THP-1 LPS/ATP IL-1B secretion, AlphaLISA, 16 h; active compounds read low; in the data active means activity change below about -50%; inconclusive means mostly about -30% to -49%
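THP-1 cells pretreated 1 hr with compounds (up to 57.5 uM final), then stimulated with LPS (250 ng/mL final) plus ATP (1.25 mM final); secreted IL-1B measured by AlphaLISA after 16 hr, decreased signal indicating inhibition.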
12-LOX inh – ALOX12 (human) lipoxygenase inhibition. Potency, µM (series often up to 108 µM), without a hit: at the top dose activity change, negative = inhibition, usual class: inhibitors. 580,000 compounds, 1.1% hits. purified 12hLO, xylenol orange hydroperoxide absorbance. P18054; further: potency means the concentration at half of the fitted maximal effect
Target sequence (P18054 whole entry, looked up): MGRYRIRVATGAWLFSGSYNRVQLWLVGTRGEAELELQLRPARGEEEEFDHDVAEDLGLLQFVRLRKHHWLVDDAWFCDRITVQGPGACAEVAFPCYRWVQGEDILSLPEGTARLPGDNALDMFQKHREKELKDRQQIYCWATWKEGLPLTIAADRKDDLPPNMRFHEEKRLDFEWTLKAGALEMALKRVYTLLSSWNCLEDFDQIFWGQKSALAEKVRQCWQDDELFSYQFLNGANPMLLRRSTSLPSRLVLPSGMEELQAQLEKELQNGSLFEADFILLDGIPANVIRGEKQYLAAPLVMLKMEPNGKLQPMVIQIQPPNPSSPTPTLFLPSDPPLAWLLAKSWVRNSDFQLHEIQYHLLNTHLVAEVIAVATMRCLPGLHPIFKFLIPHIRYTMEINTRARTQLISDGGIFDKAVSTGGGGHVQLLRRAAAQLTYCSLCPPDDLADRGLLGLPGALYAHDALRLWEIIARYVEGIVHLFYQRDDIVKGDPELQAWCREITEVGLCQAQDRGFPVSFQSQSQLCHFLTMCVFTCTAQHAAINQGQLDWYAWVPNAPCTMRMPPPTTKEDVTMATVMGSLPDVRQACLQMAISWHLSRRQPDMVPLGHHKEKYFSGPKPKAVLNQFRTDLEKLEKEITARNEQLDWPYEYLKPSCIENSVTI
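Hydroperoxide product was detected by ferrous iron/xylenol orange as the 573 to 405 nm absorbance ratio. Arachidonic acid at 40 uM (final) was turned over for 30 min at room temperature by 150 nM human 12hLO, pH 7.0 Hepes buffer, after 15 min compound preincubation.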
DT40 TDP1 CPT – DT40-hTDP1 cell growth loss with CPT; chicken DT40 Tdp1-/-;hTDP1 cells + 20 nM CPT, ATP luminescence, 48 h; Potency, µM (doses to about 46.2 µM), inactives show top-dose activity change, negative = growth inhibition, hits mostly inhibitors; 420,000 compounds, 12% hits; further: potency means the concentration at half of the fitted maximal effect; nearly all actives have a fitted effect of over 55% in size
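Cell growth measured by CellTiter-Glo luminescence after a minimum 48 h, 37 C compound exposure with 20 nM CPT in Tdp1-knockout DT40 cells stably expressing hTDP1, seeded 400/well; qHTS titration format.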
An asterisk follows results filed as active; i = inactive; ? = inconclusive; nt = not tested or not shown; [ ] = another dose, or the depositor's remark. Unless noted, the call rests on the fitted dose curve; in most records, active means well fitted curve in the direction sought with a large enough effect; inconclusive means small, poorly fitted or top-dose-only effect, or another doubt; inactive means no such curve, though single readings can be large; an effect the other way counts as inactive or inconclusive. Unless noted, on the % scale 0 is the no-effect control and ±100 the full control effect.

SMILES | HT1080 IDH1KD tx | DT40 TDP1 no CPT | HT1080-NT tox | IL1B secr inh | 12-LOX inh | DT40 TDP1 CPT
Cc1ccn2cc(-c3cccc(S(=O)(=O)N4CCCCC4)c3)nc2c1 | -2% | -21% | -13% | -29 | -5% | -25%
O=C(N[C@H]1[C@H](O)[C@H](O)C[C@@H]1c1cccnc1)c1ccccn1 | nt | nt | nt | nt | 7%[176 µM] | nt
COc1ccc(-n2c(SCC(=O)Nc3ccc(NC(C)=O)cc3)nc3ccccc3c2=O)cc1 | -29% | -23% | ? | -3 | -32% | 13µM*
O=C(CSc1nc(-c2ccc(F)cc2)[nH]c1-c1ccccc1)NCC1CCCO1 (stereo not given) | nt | 16µM* | nt | nt | -21% | 29µM*
CN(C)CCN(C(=O)c1ccc2c(c1)OCCO2)c1nc2cc3c(cc2s1)OCO3 | -5% | -12% | -3% | -54* | nt | -10%
O=C(c1cc(COc2ccc(F)cc2Cl)on1)N1C[C@H]2CC[C@H]1C2 | 2% | ? | -7% | i | -9% | ?
COc1cccc(/C=C2\Sc3ccc(C(=O)NCc4cccnc4)cc3N(C)C2=O)c1 | -29% | ? | -9% | -82* | ? | ?
N#CCOc1ccccc1/C=C/C(=O)c1ccc(F)c(Cl)c1 | nt | nt | nt | nt | -25% | nt
CCC1CCCCN1CCCNC(=O)c1ccc2c(c1)N(Cc1ccc(Cl)cc1)C(=O)c1ccccc1S2(=O)=O (stereo not given) | nt | 23µM* | nt | nt | -33% | 23µM*
COc1ccc(OC)c(CCNC(=O)c2cnn(-c3ccc(C)cc3C)c2C2CCN(C(=O)OC(C)(C)C)CC2)c1 | nt | 15µM* | nt | nt | -30% | 4.6µM*
CC1(Cc2ccc3c(c2)OCO3)C(=O)Nc2ccc(-c3cccc(C(F)(F)F)c3)cc21 (stereo not given) | ? | 21µM* | ? | ? | -25% | 23µM*
OC(c1ccc(Cl)c(F)c1)c1ncc(-c2cccc(F)c2)[nH]1 (stereo not given) | ? | ? | ? | 16 | -3% | ?
CC(CCCC(C)(C)O)NC(=O)c1cc(COc2ccc3ncccc3c2)on1 (stereo not given) | -22% | 4.6µM* | -5% | -1 | 3% | 8.2µM*
Cc1ccc(-c2nn3c(c2C)NC(=O)CC3C(=O)Nc2ccc3c(c2)OCO3)cc1 (stereo not given) | nt | nt | nt | nt | 13% | nt
CCCN1CCC2(CC1)NC(C(=O)O)Cc1c2[nH]c2ccccc12 (stereo not given) | -13% | 8% | 0% | 2 | nt | -2%
COc1ccc(N2C(S)=C(C#N)C(=O)NC2c2ccco2)cc1 (stereo not given) | -9% | ? | 2% | 4 | 45µM* | ?
C[C@H]1CN([C@@H](C)CO)C(=O)Cc2cc(NC(=O)CCC(F)(F)F)ccc2O[C@H]1CN(C)S(=O)(=O)c1ccc(Cl)cc1 | 4.6µM* | ? | 3.7µM* | 50 | ? | 5.2µM*
Cc1cccc2c(C(=O)NCc3cccs3)cc(-c3cccnc3)nc12 | nt | nt | nt | nt | 0% | nt
CC1CC(C)CN(c2oc(-c3ccccc3F)nc2C#N)C1 (stereo not given) | 29% | ? | 24% | -6 | 0% | ?
Cc1occc1C(=O)NNC(=S)NC(=O)COc1ccc(Cl)cc1Cl | -19% | 18µM* | 0% | 7 | ? | ?
O=C1/C(=C/c2ccc(O)cc2)COc2ccccc21 | ? | -17% | ? | -104* | 3% | 0%
N#C/C(=C/c1cccc(OCc2ccccc2)c1)c1nc2ccccc2[nH]1 | nt | nt | nt | nt | -37% | nt
CC(C)CCSc1nc(N)c(C#N)cc1C#N | -29% | 18µM* | -21% | ? | -27% | ?
CCC(CO)Oc1cc(NCc2ccccc2OC)c2ncn(C(C)C)c2c1 (stereo not given) | -1% | ? | -8% | 28 | -16% | ?
Cc1ccccc1/C=C1\Cc2ccccc2C1=O | nt | nt | nt | nt | -27% | nt
SMILES | HT1080 IDH1KD tx | DT40 TDP1 no CPT | HT1080-NT tox | IL1B secr inh | 12-LOX inh | DT40 TDP1 CPT
O=C(C[C@@H]1C/C=C\C[C@H](NC(=O)OCC2c3ccccc3-c3ccccc32)C(=O)OC[C@@H]2CCCN2C1=O)N[C@H](CO)Cc1ccccc1 | 12% | 10µM* | 3% | 28 | -7% | 7.3µM*
Cc1cc(C(F)(F)F)c2c(C)nn(-c3ccccc3)c2n1 | 0% | ? | -8% | 7 | 0% | -27%
Cc1cc(OCC(=O)Nc2sc3c(c2C(=O)N2CCOCC2)CCCC3)ccc1Cl | nt | nt | nt | nt | -3% | nt
N#Cc1cccnc1N1CCN(Cc2ccc(F)c(F)c2)C(CCO)C1 (stereo not given) | nt | nt | nt | nt | 24% | nt
CSc1ccccc1C(=O)Nc1cccc([N+](=O)[O-])c1C | 4% | -3% | ? | 13 | 2% | -10%
CCN(CC)c1ccc(NC(=O)c2cnn3c(C(F)F)cc(-c4ccccc4)nc23)cc1 | nt | 13µM* | nt | nt | ? | ?
COc1ccc(C2Nc3cc(OC)ccc3-n3cccc32)cc1 (stereo not given) | -22% | 23µM* | -16% | ? | ? | 23µM*
CCCCn1c(SCC(=O)Nc2nnc(C(C)C)s2)nc2c1c(=O)n(C)c(=O)n2C | 9% | 18µM* | 9% | 28 | 16% | 18µM*
C=C(Cl)CN1CCC(CC(N)=O)CC1 | nt | nt | nt | nt | -6% | nt
O=C(O)c1ccc(Nc2nc3ccccc3n3cnnc23)cc1 | nt | 7.3µM* | nt | nt | 9% | ?
CCNc1nc(NCC)nc(N/N=C/c2ccc(O)c(O)c2)n1 | -7% | -4% | -4% | 19 | -6% | 23µM*
CCCC1O[C@@H]2C[C@H]3[C@@H]4CCC5=CC(=O)C=C[C@]5(C)[C@H]4[C@@H](O)C[C@]3(C)[C@]2(C(=O)CO)O1 (stereo not given in full) | 9% | ? | -3% | -65* | -4% | -3%
CCn1cc(C(=O)NCCc2ccc(Cl)cc2)c(=O)c2cc(S(=O)(=O)N3CCC(C)CC3)ccc21 | nt | 18µM* | nt | nt | ? | ?
CCC1c2ccsc2CCN1C(=O)/C=C/c1cccc(C)c1 (stereo not given) | nt | nt | nt | nt | 6% | nt
O=C(NCCCN1CCOCC1)c1cc(-c2ccc3c(c2)OCO3)nc2ccccc12 | -2% | ? | -6% | ? | -24% | -29%
CCc1ccccc1NC(=O)CN1CCN(C(=O)CNC(=O)Cc2cccc3ccccc23)CC1 | -8% | ? | -6% | -10 | ? | -17%
CCC(NC(=O)c1cccc(OC)c1)c1ccccc1OC(F)F (stereo not given) | nt | nt | nt | nt | 5% | nt
COc1ccc(C)cc1NC(=O)CN1CCCN(S(=O)(=O)c2ccc(Br)cc2)CC1 | 0% | 9.2µM* | -20% | -30 | -5% | ?
